# Screening results deposited in PubChem BioAssay by Sanford-Burnham Center for Chemical Genomics.
# GRIN3A LBD mod: binders of NR3A ligand-binding domain, primary screen, biophysical, differential scanning fluorimetry, uHTS | AID 1259313, 2017 | Glutamate receptor ionotropic, NMDA 3A (GRIN3A) ligand-binding domain | NR3A LBD differential scanning fluorimetry, Tm shift; 0% = protein alone, 100% = glycine-bound protein | actives 2.5% (n = 340,000) | Tm shift relative to glycine control, % at 25 µM;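 active = melting temperature shift of at least 10% of the positive control shift, at one fixed dose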
# MPTP block: mitochondrial permeability transition pore inhibitors, primary screen, biochemical, isolated mouse mitochondria, absorbance; inhibition, % at 10 µM; actives 1.4% (n = 360,000); AID 602449, 2012; Ca2+ swelling absorbance, 30 min;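 active = inhibition of 50% or more, scaled per plate between neutral and stimulator controls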;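 also: 0% = DMSO wells given calcium and 100% = 1 mM EGTA wells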
# MIN6 prolif: inducers of MIN6 beta-cell proliferation, primary screen, ATP luminescence, uHTS; MIN6 cells proliferation, ATPlite luminescence, 48 h; cells starved in 0.2% serum; 100% = growth in 10% serum; proliferation, % at 10 µM; actives 0.29% (n = 330,000); AID 2380, 2010;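 active = compounds whose signal lies at least 3.5 SD above the mean of all wells on their plate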;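 also: 0% = DMSO-treated cells in low-serum medium and 100% = 10% serum control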
# FAS-TE inh: FAS thioesterase domain inhibitors, primary screen, biochemical, fluorescence intensity, uHTS | Fatty acid synthase (Homo sapiens), P49327 | recombinant FAS-TE, OMFH fluorogenic substrate, fluorescence endpoint | inhibition, % at 15 µM | actives 0.67% (n = 360,000) | AID 602261, 2012;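 active = compounds whose normalised, plate-corrected inhibition of enzyme fluorescence in the single-dose primary screen is 50% or more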;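 also: 0% = DMSO with enzyme and 100% = substrate without enzyme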
# pCIP destab: p/CIP-EGFP fusion destabilizers, primary screen, fluorescence, F442A cells. 16 h. actives 0.01% (n = 290,000). decrease of EGFP signal, % at 10 µM. Q05BA5;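 active = EGFP signal decrease of at least 30% at 10 µM or well 3 SD below plate mean, unless failing retest; inactive = the rest, including hits failing retest or dose response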
# Numbers without * were called inactive; x = no result shown. A selection: hits, their analogues and other compounds. The true share with any hit is near 4.1%.
SMILES,GRIN3A LBD mod,MPTP block,MIN6 prolif,FAS-TE inh,pCIP destab
Cc1sc2ncnc(N3CCC(C(=O)Nc4ccc(Cl)c(Cl)c4)CC3)c2c1C,10.6*,25.9,-7.7,35.5,x
COc1ccc(NC2=CC(=O)CC(C)(C)C2)cc1,15.3*,0.4,-3.9,-2.5,-7.2
O=C(CSc1ccc(Cl)cc1)Nc1ccc(N2CCN(c3ccccc3)CC2)c(F)c1,19.4*,-1.7,-3.9,-9.7,-17.3
O=[N+]([O-])/C=C/c1cc2ccccc2[nH]1,17.8*,0.0,-5.0,-5.2,-0.1
Oc1ccccc1-c1nc(NCc2ccccc2)c2ccccc2n1,16.3*,2.4,-4.3,25.7,5.4
COCOc1ccc(-c2ncc(OC)nc2NC(=O)c2cc(C)oc2C)cc1,x,0.4,x,-2.8,x
Cc1c(C(=O)Nc2ccc(F)cc2)oc2ccc(S(=O)(=O)N3CCC4(CC3)OCCO4)cc12,-1.6,-3.5,-2.5,36.2,-11.3
Cc1ccc(OC(=O)NC2CCS(=O)(=O)C2)cc1C (stereo unspecified),11.0*,-1.1,1.2,-8.4,-14.8
Cc1cc(C(C#N)c2ccccc2F)n2ncnc2n1 (stereo unspecified),14.6*,1.6,0.5,5.4,-9.5
Fc1cccc(Cc2c(-c3ccc(Cl)cc3)nc3ccc(Br)cn23)c1,x,-0.2,x,29.6,x
CCOc1ccc(C(=O)NCC(=O)OCC(=O)N(C)CC(=O)Nc2ccccc2CC)cc1OCC,-1.3,0.4,x,-4.3,x
O=C(O)c1ccc2c(c1)C(=O)/C(=C/c1ccccc1)C2=O,26.1*,-1.3,-1.2,-8.9,-8.9
CC(=O)Oc1ccc(C(=O)Cc2ccccn2)c(O)c1,-7.0,0.4,1.1,-9.3,0.1
CCCC(CCC)=NNc1ccc(S(=O)(=O)Nc2ccccc2OC)cc1[N+](=O)[O-],-12.4,7.1,-0.9,38.1,-5.9
O=S(=O)(Nc1nc2ccccc2nc1Nc1ccc2c(c1)OCO2)c1ccccc1,8.4,40.7,0.0,4.6,-8.6
Cc1csc(/C(=N/OC(=O)c2ccco2)C(N)=O)n1,0.8,0.7,-0.5,14.8,12.4
Cc1ccc(CNC(=O)C2CCC(=O)N(CCc3ccccn3)C2)s1 (stereo unspecified),-3.8,-0.7,-3.5,-11.3,-9.7
COc1ccc(C(=O)c2sc(Nc3cccc(OC)c3)c(C(=O)Nc3cccc(C)c3C)c2N)cc1,5.2,11.3,-5.9,3.4,-0.6
CCOC(=O)CN(C(=O)COc1nc(-c2ccccc2)cc(C)c1C#N)c1ccccc1C,1.9,3.7,-4.8,44.6,-2.2
CCCCC1=C(C(=O)OCC)C(C(=O)OCC)Oc2ccccc21 (stereo unspecified),18.1*,0.0,x,15.5,x
C=C1C(=O)C=C2CN(C(=O)c3ccccc3)[C@@](Cc3ccc(F)cc3)(C(=O)OC)[C@@H]12,11.5*,-0.2,-8.1,-1.7,-2.4
O=C(Nc1nnc(COc2ccccc2F)s1)Nc1ccccc1F,8.9,18.7,-1.9,2.7,-18.8
CCOc1ccccc1NC(=O)c1nnn(CC(=O)Nc2cc(C)cc(C)c2)c1N,12.8*,10.5,-2.3,-1.9,-2.6
Clc1cccc(-c2ccc(CNCc3ccccn3)o2)c1,-1.6,0.7,-0.3,0.9,-4.2
COc1ccc(CCNC(=O)c2cc(-c3cc(Cl)ccc3O)n[nH]2)cc1OC,10.4*,42.7,-1.2,5.2,-12.4
Cc1ccccc1/C=N/NC(=O)c1ccc(-n2cnnn2)cc1,29.8*,-0.8,-4.2,-3.1,x
Cc1cccc(Nc2ccccc2C(=O)O)c1C,14.3*,-0.7,0.4,-6.4,7.1
CCN(c1cccc(C)c1)S(=O)(=O)c1ccc2[nH]c(=O)c(=O)[nH]c2c1,11.1*,0.4,-1.4,-5.0,-18.1
COc1ccc(Cl)cc1NC(=S)Nc1ccc(Cl)cn1,16.1*,1.4,-1.6,-3.1,-2.7
CC(=O)Nc1ccc(N=Cc2c(O)ccc3ccccc23)cc1,39.4*,2.8,1.3,-4.2,-1.0
